According to PubChem BioAssay (NCATS):
Results filed as inconclusive are left out. A number with no mark means an inactive call. The call rests on the fitted dose curve; in most records, active means well fitted curve in either direction with a large enough effect (not every such curve was filed as active); inconclusive means small, poorly fitted or top-dose-only effect, or another doubt; inactive means flat fitted curve, though single readings scatter.

Test: AP1 Signaling Pathway (AID 357);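 further: ME-180 reporter cells stimulated with EGF at its EC50 level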
Conditions: ME-180 (cervical carcinoma) AP-1-bla reporter, EGF-induced, beta-lactamase ratio, 5 h; at 7.69 µM (top of the series) unless noted
Outline: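 Modulation of EGF-driven AP-1 transcription was assessed with a beta-lactamase reporter in ME-180 cells. Compound and EC50 EGF were co-incubated 5 hours at 37 °C before 2.5-hour CCF4 loading at room temperature and dual-emission reading.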
On the % scale 0 is the no-effect control and ±100 the full control effect.

SMILES | activity change, negative = inhibition [%]
N[C@@H](CSC1(c2ccc(Cl)cc2)c2ccccc2-c2ccccc21)C(=O)O | -8.46
OC[C@@H]1CCC[C@H](n2cnc3c(=S)nc[nH]c32)O1 | 1.32
Cc1noc(C)c1C(=O)N1CCC2(CC1)CN(c1cccc(-c3ccccc3)c1)C2 | -13.8
CC(=O)CSCc1ccccn1 | 4.51
CC(C)CN(CC#N)CC(C)C | 6.22
CC1(C)S[C@@H]2[C@H](C(=O)O)N=C(Cc3ccccc3)N2[C@H]1C(=O)O | 2.18
O=C(O)c1cccc(N=Nc2c(S(=O)(=O)O)ccc3c2C(=O)c2ccccc2C3=O)c1O | 9.86
O=[N+]([O-])c1ccc(CS(=O)Cc2ccccc2)cc1 (stereo not drawn) | -8.79
O=C(O)c1ccncc1.O=C(O)c1ccncc1.[Cl][Pt]([Cl])([Cl])[Cl] | 2.72
CC(CCc1nc2ccccc2s1)(c1ccc(O)cc1)c1ccc(O)cc1 | 7.74
c1ccc(CN2COc3c(ccc4c5c(ccc34)CN(Cc3ccccc3)CO5)C2)cc1 | -0.336
COc1ccc(C(=O)N2CCC[C@@]3(CCN(c4ccccc4)C3)C2)cc1 | -5.32
O=C(O)CN1C(=O)O[C@@H](c2ccccc2)C1=O | -1.65
O=S(=O)(c1ccccc1)N1CCN(S(=O)(=O)c2ccccc2)c2ccccc21 | -16.4
Cc1nn(-c2ccc(S(=O)(=O)O)cc2)c(O)c1N=Nc1ccc(-c2ccc(N=Nc3ccc4c(S(=O)(=O)O)cc(S(=O)(=O)O)c(N)c4c3O)c(O)c2)cc1O.[Cu].[Cu] | 8.16
CN1CCC[C@@H]1c1cccnc1.O=C(O)c1ccccc1O.O=C([OH2+])c1ccccc1O.O=C([OH2+])c1ccccc1O.O=C([OH2+])c1ccccc1O.[Cu] | 0.0867
O=C1OC2(c3ccc(O)cc3Oc3cc(O)ccc32)c2c1c(-c1ccccc1)c(-c1ccccc1)c(-c1ccccc1)c2-c1ccccc1 | -28.2
CC(C)(CN)SCc1ccccc1 | 5.51
COCCn1c(=O)c(-c2cc(F)cc(F)c2)nc2cnc(Oc3ccc(OC)cc3)nc21 | -11.1
COc1ccc(Oc2ncc3nc(-c4ccccc4)c(=O)n(CCC#N)c3n2)cc1 | -26.9

SMILES | activity change, negative = inhibition [%]
CC(C)c1ccc2c(c1)CC[C@H]1[C@@](C)(CN)CCC[C@@]21C | 6.87
CN1CCC[C@@H]1c1cccnc1.O=C(O)c1ccccc1O.O=C([OH2+])c1ccccc1O.O=C([OH2+])c1ccccc1O.O=C([OH2+])c1ccccc1O.[Mn] | 13.3
Cn1c(N)nc2c(nc(OCc3ccccc3)n2[C@@H]2O[C@H](CO)[C@@H](O)[C@@H]2O)c1=O | 2.38
O=C(O)c1oc(C(=O)O)c(C(=O)O)c1C(=O)O | 10.9
OC(Cc1ccccc1)(Cc1ccccc1)c1ccccc1 | -8.82
O=C(O)CN(CCN(CC(=O)O)CC(=O)O)CC(=O)O.[Mn] | -0.063
Cc1cc(C)nc(NC(=O)COc2ccc(Cl)cc2)c1 | 7.73
CCN(CC)COC(=S)S | 7.48
CCc1ccc(CCC(=O)O)nc1 | 0.964
CN1CCC[C@@H]1c1cccnc1.O=C(O)c1ccccc1O.O=C([OH2+])c1ccccc1O.O=C([OH2+])c1ccccc1O.[Mn] | 10.8
COc1ccc(C(=O)N2CCC3(CC2)CCN(c2ccccn2)CC3)cc1 | -1.45
O=C(O)CN(CCN(CC(=O)O)CC(=O)O)CC(=O)O.[Cu] | -4.33
CCC(=O)[C@@H](c1ccccc1)c1ccccn1 | 10.3
Cc1cc(OCC(=O)O)c(Cl)cc1Cl | 2.52
NC(=O)NCCS[C@H]1CCCC[C@@H]1O | 3.84
CN(C)CN1CSC(=S)N(CN(C)C)C1 | -2.13
CCOC(=O)Cn1c(C(F)(F)F)nc2nc(Cl)c(Cl)nc21 | 6.84
Cc1cc(Cl)ccc1OCC(=O)Oc1c(Cl)c(Cl)c(Cl)c(Cl)c1Cl | 0.808
OCCSCc1cc(Cl)cc(Cl)c1O | -3.03

Test: NFAT Signaling Pathway (AID 444);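 further: carbachol stimulus at about its EC50 of 1 µM final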
Conditions: Jurkat NFAT-bla M1, carbachol, beta-lactamase ratio, 5 h; at 7.69 µM (top of the series) unless noted
Outline: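 Jurkat cells with NFAT-driven β-lactamase reporter and co-expressed M1 receptor, stimulated with carbachol (final 1 uM, ~EC50), compound titration, 5 h at 37 °C. CCF4 loaded 1 h at RT; 460/530 nm ratio gave %activity and AC50.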

SMILES | activity change, negative = inhibition [%]
N[C@@H](CSC1(c2ccc(Cl)cc2)c2ccccc2-c2ccccc21)C(=O)O | 10.1
OC[C@@H]1CCC[C@H](n2cnc3c(=S)nc[nH]c32)O1 | 24.8
Cc1noc(C)c1C(=O)N1CCC2(CC1)CN(c1cccc(-c3ccccc3)c1)C2 | 5.64
CC(=O)CSCc1ccccn1 | -1.92
CC(C)CN(CC#N)CC(C)C | 12.7
CC1(C)S[C@@H]2[C@H](C(=O)O)N=C(Cc3ccccc3)N2[C@H]1C(=O)O | 8.91
O=C(O)c1cccc(N=Nc2c(S(=O)(=O)O)ccc3c2C(=O)c2ccccc2C3=O)c1O | -3.54
O=[N+]([O-])c1ccc(CS(=O)Cc2ccccc2)cc1 (stereo not drawn) | -22
O=C(O)c1ccncc1.O=C(O)c1ccncc1.[Cl][Pt]([Cl])([Cl])[Cl] | -19.9
CC(CCc1nc2ccccc2s1)(c1ccc(O)cc1)c1ccc(O)cc1 | 1.62
c1ccc(CN2COc3c(ccc4c5c(ccc34)CN(Cc3ccccc3)CO5)C2)cc1 | 7.9
COc1ccc(C(=O)N2CCC[C@@]3(CCN(c4ccccc4)C3)C2)cc1 | -9.66
O=C(O)CN1C(=O)O[C@@H](c2ccccc2)C1=O | 11.5
O=S(=O)(c1ccccc1)N1CCN(S(=O)(=O)c2ccccc2)c2ccccc21 | -13.6
Cc1nn(-c2ccc(S(=O)(=O)O)cc2)c(O)c1N=Nc1ccc(-c2ccc(N=Nc3ccc4c(S(=O)(=O)O)cc(S(=O)(=O)O)c(N)c4c3O)c(O)c2)cc1O.[Cu].[Cu] | 6.08
CN1CCC[C@@H]1c1cccnc1.O=C(O)c1ccccc1O.O=C([OH2+])c1ccccc1O.O=C([OH2+])c1ccccc1O.O=C([OH2+])c1ccccc1O.[Cu] | -1.52
O=C1OC2(c3ccc(O)cc3Oc3cc(O)ccc32)c2c1c(-c1ccccc1)c(-c1ccccc1)c(-c1ccccc1)c2-c1ccccc1 | 5.71
CC(C)(CN)SCc1ccccc1 | -0.0753
COCCn1c(=O)c(-c2cc(F)cc(F)c2)nc2cnc(Oc3ccc(OC)cc3)nc21 | 0.515
COc1ccc(Oc2ncc3nc(-c4ccccc4)c(=O)n(CCC#N)c3n2)cc1 | -6.24

SMILES | activity change, negative = inhibition [%]
CC(C)c1ccc2c(c1)CC[C@H]1[C@@](C)(CN)CCC[C@@]21C | 30
CN1CCC[C@@H]1c1cccnc1.O=C(O)c1ccccc1O.O=C([OH2+])c1ccccc1O.O=C([OH2+])c1ccccc1O.O=C([OH2+])c1ccccc1O.[Mn] | -2.84
Cn1c(N)nc2c(nc(OCc3ccccc3)n2[C@@H]2O[C@H](CO)[C@@H](O)[C@@H]2O)c1=O | 6.31
O=C(O)c1oc(C(=O)O)c(C(=O)O)c1C(=O)O | 7.7
OC(Cc1ccccc1)(Cc1ccccc1)c1ccccc1 | -15.2
O=C(O)CN(CCN(CC(=O)O)CC(=O)O)CC(=O)O.[Mn] | 7.91
Cc1cc(C)nc(NC(=O)COc2ccc(Cl)cc2)c1 | -19.2
CCN(CC)COC(=S)S | -12.2
CCc1ccc(CCC(=O)O)nc1 | -3.46
CN1CCC[C@@H]1c1cccnc1.O=C(O)c1ccccc1O.O=C([OH2+])c1ccccc1O.O=C([OH2+])c1ccccc1O.[Mn] | -9.45
COc1ccc(C(=O)N2CCC3(CC2)CCN(c2ccccn2)CC3)cc1 | -26.9
O=C(O)CN(CCN(CC(=O)O)CC(=O)O)CC(=O)O.[Cu] | 0.389
CCC(=O)[C@@H](c1ccccc1)c1ccccn1 | -5.51
Cc1cc(OCC(=O)O)c(Cl)cc1Cl | 2.25
NC(=O)NCCS[C@H]1CCCC[C@@H]1O | 3.5
CN(C)CN1CSC(=S)N(CN(C)C)C1 | 1.69
CCOC(=O)Cn1c(C(F)(F)F)nc2nc(Cl)c(Cl)nc21 | -10.5
Cc1cc(Cl)ccc1OCC(=O)Oc1c(Cl)c(Cl)c(Cl)c(Cl)c1Cl | -13.6
OCCSCc1cc(Cl)cc(Cl)c1O | 14.2
